Measured values: PubChem BioAssay AID602391 (National Center for Advancing Translational Sciences (NCATS), 2012)
This is one part of the list. Records with an inconclusive call do not appear. The source made the active and inactive calls. The call rests on the fitted dose curve; in most records, active means well fitted inhibition curve with a large enough effect; inconclusive means small, poorly fitted or top-dose-only effect; inactive means flat fitted curve, though single readings scatter.

Assay: qHTS Assay for Inhibitors of Bacillus subtilis Sfp phosphopantetheinyl transferase (PPTase): SAR in hGST A1-1
Settings: hGST A1-1 enzyme activity counter-screen; series mostly up to 114 µM
Source text: The covalent attachment of a phosphopantetheinyl (4'-PP) arm to a variety of synthases and other proteins is a key posttranslational protein modification. The 4'-PP is installed on the proteins post-translationally from coenzyme A (CoA) on a conserved serine residue by action of phosphopantetheinyl transferase (PPTase) enzymes. Phosphopantetheinylation is essential for synthase activity, and removal of the PPTase gene precludes natural product synthesis in microorganisms, or in the case of fatty acid biosynthesis, renders the organism unviable. PPTase enzymes belong to a distinct structural superfamily. Within bacteria, these enzymes are grouped into two classes based upon primary structure, the AcpS-Type and Sfp-Type PPTases. […]
In search of small molecule Sfp-PPTase inhibitors, a fluorescence quenching assay was developed for detection of Bacillus subtilis Sfp-PPTase enzymatic activity in a miniaturized high-throughput format. […]
This assay sought to assess the promiscuity of test articles with an unrelated target enzyme. The appropriate target for this work was determined to be human glutathione-S-transferase, an enzyme responsible for detoxifying modifying electrophilic xenobiotics to enhance their excretion. […]

Structure (SMILES)	outcome
COc1ccnc(NC(=S)N2CCN(c3ncc(C(F)(F)F)cc3Cl)CC2)c1	inactive
Cc1cc(C)nc(NC(=S)N2CCN(c3ccc(Cl)cc3C(F)(F)F)CC2)c1	inactive
